Experimental findings from PubChem BioAssay (EPA / NIEHS) are described below.

Several values for one entry are separate records, joined by “and”; a condition that tells them apart may be missing. Equal values may be shown once. Inconclusive results are not listed. Some compounds were tested as several samples or in several runs, with calls that do not always agree. Activity calls are given as the source filed them. The calls were made as follows: active = hit-call score of the fitted dose curve at least 0.9, where 1 is the maximum; inconclusive = response in the unintended direction; inactive = score below 0.9.

A short description of this assay: ACEA_ER_AUC_viability: ACEA Biosciences xCELLigence Real-Time Cell Analysis on Estrogen Receptor Agonism for Viability (AID 2283782).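 Also: continuous compound exposure with impedance area under curve over 80 h; hit means loss of impedance signal meaning reduced cell growth or viability.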 The procedure: ACEA_ER is a cell-based, single-readout assay that uses T47D, a human breast cell line, with measurements taken at 80 hours after chemical dosing in a 96-well plate, although TO2 (mc0.srcf) used a 384-well plate. Differences in plate size can be ignored given data normalization.ACEA_ER_AUC_viability is one of two assay component(s) measured or calculated from the ACEA_ER assay. It is designed to make measurements of real-time cell-growth kinetics, a form of growth reporter, as detected with electrical impedance signals by Real-Time Cell Electrode Sensor (RT-CES) technology.Data from the assay component ACEA_ER_AUC_viability was analyzed in the positive analysis fitting direction relative to DMSO as the negative control and baseline of activity. Using a type of growth reporter, loss-of-signal activity can be used to understand changes in the viability. Furthermore, this assay endpoint can be referred to as a secondary readout, because this assay has produced multiple assay endpoints where this one serves a viability function. To generalize the intended target to other relatable targets, this assay endpoint is annotated to the cell cycle intended target family, where the subfamily is cytotoxicity.
The xCELLigence system Multi-E-Plate stations were used to measure the time-dependent response to chemicals. Each compound was tested in an eight-point, 1:4 serial dilution series starting at a maximum final concentration of 100 uM. A maximum starting concentration of 0.5% DMSO was present in the 100 uM chemical samples and was diluted along with the test article dilution series. The screen was performed in biological duplicate using two separate, 96-well, E-Plates 96 for each dilution series (n = 2). Positive controls (MG132 and E2) and a negative control (assay media) were tested in quadruplicate on each testing plate. Then, 0.5% and 0.125% DMSO were tested in duplicates in each plate to serve as solvent controls for the 2 highest concentrations of testing compounds: 100 uM and 25 uM. Reference compounds were tested with 8 concentrations with 1:5 serial dilutions. All screening was carried out by ACEA Biosciences, Inc. (San Diego, CA). T-47D cells purchased from ATCC were maintained in RPMI1640 media supplemented with 10% characterized fetal bovine serum (FBS). Before screening, T-47D cells were preconditioned in assay medium: phenol red-free RPMI1640 supplemented with 10% charcoal-stripped FBS. Cells were then detached and seeded in E-Plates 96 in assay medium. After overnight monitoring of growth once every hour, compounds were added to […] cells and remained in the medium until the end of the experiment. Cellular responses were then recorded once every 5 min for the first 5 h, and once every hour for an additional 100 h.
`Cc1ccccc1[N+](=O)[O-]`: the outcome was inactive. As for `ClC(Cl)=C(c1ccc(Cl)cc1)c1ccc(Cl)cc1`, the half-maximal activity concentration (AC50) (in general, the concentration at which the activity in the assay is half-maximal) was 80.6 µM (active) and 29.5 µM (active) and 74.7 µM (active). Take `Oc1c(Cl)c(Cl)c(Cl)c(Cl)c1Cl`: the AC50 was 77.9 µM (active) and the outcome was inactive. On to `CCOC(=O)C(O)(c1ccc(Cl)cc1)c1ccc(Cl)cc1`, for which the AC50 is 81.3 µM (active). As to `Sc1ccccc1`, the result was inactive. On the same count and under the same terms, the result for `Cc1cc2c3c(c1)C(c1ccccc1)=N[C@@H](NC(=O)c1ccncc1)C(=O)N3CC2` reads “inactive”; that for `O=C(NC(=O)c1cc(F)c(F)cc1Cl)Nc1cc(F)ccc1N1CCC(C(=O)O)CC1`, “inactive”.

As to `Nc1ccc(-c2ccc(N)cc2)cc1`, the outcome was inactive. Same read-out and setting: with `O=S(=O)(O)C(F)(F)C(F)(F)C(F)(F)C(F)(F)C(F)(F)C(F)(F)F` the entry was “inactive”. The same measure, in the same setting: the result for `ClC1=C(Cl)[C@]2(Cl)[C@@H]3[C@H]4C[C@H]([C@@H]5O[C@H]45)[C@@H]3[C@@]1(Cl)C2(Cl)Cl` reads “inactive”. As for `O=C(O)C(F)(F)C(F)(F)C(F)(F)C(F)(F)C(F)(F)C(F)(F)C(F)(F)C(F)(F)F`, the call was inactive and the concentration at half-maximal activity (AC50) is 122 µM (active). Take `CN(C)c1nc(=O)n(C2CCCCC2)c(=O)n1C`: the outcome was inactive.

`CCSC(=O)N(CC)C1CCCCC1`: the molecule was classed as inactive. For the molecule `CC(C)(c1ccccc1)c1ccc(O)cc1`, the AC50 was 50 µM (active) and 24.3 µM (active) and 88.6 µM (active). On the same count and under the same terms, the result for `CC(c1ccc(O)cc1)(c1ccc(O)cc1)c1ccc(O)cc1` reads 88.3 µM (active); that for `NS(=O)(=O)C(F)(F)C(F)(F)C(F)(F)C(F)(F)C(F)(F)C(F)(F)C(F)(F)C(F)(F)F`, 77.8 µM (active) and 132 µM (active). Still for that read-out and setting: the result for `CCCCCCCCCc1ccc(O)cc1` reads 21.8 µM (active) and 25.4 µM (active) and 28.8 µM (active); that for `Cc1ccccc1CO[C@@H]1C[C@@]2(C(C)C)CC[C@]1(C)O2`, 74.9 µM (active); that for `Oc1ccc(C(c2ccc(O)cc2)(C(F)(F)F)C(F)(F)F)cc1`, 83.7 µM (active) and 72 µM (active) and 73.8 µM (active). For `c1cc2ccc3cccc4ccc(c1)c2c34`, the outcome was inactive. Consider `CCC(=O)O[C@H]1CC[C@H]2[C@@H]3CCC4=CC(=O)CC[C@]4(C)[C@H]3CC[C@]12C`, for which the concentration at half-maximal activity (AC50) was 92.4 µM (active) and 88.5 µM (active).

`O=S(=O)(O)C(F)(F)C(F)(F)C(F)(F)C(F)(F)F`: the outcome was inactive. Consider `O=C(O)C(F)(F)C(F)(F)C(F)(F)C(F)(F)C(F)(F)C(F)(F)C(F)(F)C(F)(F)C(F)(F)F`, for which the half-maximal activity concentration (AC50) was 78.6 µM (active) and 125 µM (active).

As to `Cc1ccc(O)c(C)c1`, the molecule was called inactive.

Take `ClC1=C(Cl)[C@]2(Cl)[C@@H]3[C@@H](Cl)[C@H]4O[C@H]4[C@@H]3C1(Cl)C2(Cl)Cl`: the AC50 was 73 µM (active). For the molecule `c1ccc(-c2ccccc2)cc1`, the molecule was called inactive. Still for that read-out and setting: the result for `CC1=C2C[C@H]3[C@@H](CC=C4C[C@@H](O)CC[C@@]43C)[C@@H]2CC[C@]12O[C@@H]1C[C@H](C)CN[C@H]1[C@H]2C` reads “inactive”. `CCCCCCCCCC[N+](C)(C)CCCCCCCCCC`: the AC50 is 5.4 µM (active). `Clc1ccc(C(c2ccccc2Cl)C(Cl)(Cl)Cl)cc1` (stereo not given): the concentration at half-maximal activity (AC50) is 42.8 µM (active) and 53.5 µM (active) and 50.9 µM (active). For `COc1ccc(O)c(C(C)(C)C)c1`, the AC50 is 64.6 µM (active). `N#Cc1ccc(N(CC(N)=O)CC(F)(F)F)cc1C(F)(F)F`: the outcome was inactive.

Regarding `CCOP(=S)(OCC)SCSC(C)(C)C`, the AC50 was 92.7 µM (active).

For `OCC(O)CO`, the molecule was classed as inactive.

Consider `Clc1ccc(Cl)cc1`, for which the molecule was classed as inactive. `CCC(C)(c1ccc(O)cc1)c1ccc(O)cc1`: the AC50 is 87.5 µM (active) [middle of 4 runs]. Consider `Cc1cccc(C)c1N`, for which the result was inactive. `O=C(O)C(F)(F)C(F)(F)C(F)(F)C(F)(F)C(F)(F)F`: the result was inactive. Same read-out and setting: the result for `CCCCCCOC(=O)c1ccccc1C(=O)OCCCCCC` reads “inactive”.
